KB-3-1 cytotox – KB-3-1 parental cell cytotoxicity | KB-3-1 viability, CellTiter-Glo ATP luminescence, 72 h | Potency, µM (doses to about 46.1 µM), usual class: cytotoxic | 1.4% of 400,000 active | AID 1347075; further: nearly all actives have a fitted effect of over 60% in size
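Using CellTiter-Glo luminescence, growth of non-resistant KB-3-1 adenocarcinoma cells is assessed 72 h after pin-tool compound addition at 37 °C. Normalized responses across the concentration series yield fitted curves.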
KB-V1 cytotox – KB-V1 MDR subline cytotoxicity; KB-V1 MDR cells viability, CellTiter-Glo, 72 h; Potency, µM (highest dose often 46.1 µM), hits mostly cytotoxic; 3.4% of 400,000 active; further: nearly all actives have a fitted effect of over 60% in size
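Cells of the MDR subline KB-V1 are plated, dosed with compound at multiple concentrations, and incubated 72 h at 37 degrees C; CellTiter-Glo is then added and luminescence read after 10 min.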
HT1080 IDH1KD tx – toxicity to HT-1080 IDH1 knockdown cells (counter line); Potency, µM (doses to about 46.1 µM), inactives show at the top dose activity, negative = toxicity, usual class: cytotoxic; HT-1080 IDH1 knockdown viability, ATP luminescence, 48 h; AID 686971; 2% of 360,000 active;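 further: 0% = DMSO wells and -100% = cell-free medium wells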
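% activity derives from luminescence (CellTiter-Glo), normalised to DMSO and no-cell wells. HT-1080-IDH1KD cells, 750/well, had 48 h compound exposure at 37 °C.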
HT1080NT lethal – kills 2HG-producing HT-1080-NT fibrosarcoma cells; Potency, µM (series often up to 46.1 µM), for the others: at the top dose activity, negative = less viability, usual class: cytotoxic; HT-1080-NT fibrosarcoma viability, CellTiter-Glo ATP luminescence, 48 h; AID 686970; 1.6% of 360,000 active;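 further: NT is the 2HG producing partner of a matched IDH1 knockdown line; 0% = DMSO-treated cells and -100% = media-only wells without cells; nearly all actives have a fitted effect of over 55% in size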
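HT-1080-NT; 750 cells/well; 5% FBS RPMI; 48 h compound, 37 degrees C; CellTiter-Glo luminescence; curve fitting and curve-class assignment.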
* hit, by the source's call; i = inactive; ? = inconclusive; . = not tested or not shown; [ ] = dose if it differs, or a comment. Compounds with a hit are over-represented: about 5.7% of the library has one in this group of screens. The call rests on the fitted dose curve; in most records, active means well fitted curve in the direction sought with a large enough effect; inconclusive means small, poorly fitted or top-dose-only effect, or another doubt; inactive means no such curve, though single readings can be large; an effect the other way counts as inactive or inconclusive. Unless noted, on the % scale 0 is the no-effect control and ±100 the full control effect; potency means the concentration at half of the fitted maximal effect.

SMILES | KB-3-1 cytotox | KB-V1 cytotox | HT1080 IDH1KD tx | HT1080NT lethal
COc1cccc(NC(=O)c2oc3ccccc3c2NC(=O)c2ccc(F)c(F)c2)c1 | i | i | . | .
Oc1ccc(/C=N/Nc2ccnc3cc(Cl)ccc23)c(O)c1O | i | i | -5% | 3%
Cc1c(C(=O)NCc2ccco2)sc2nc(-c3ccccc3)cn12 | 16µM* | i | ? | ?
Cc1cccc(NC(=O)CN2C(=O)CCn3nc(-c4cccn4C)cc32)c1C | i | i | . | .
O=C(NCC(c1cccs1)N1CCOCC1)c1ccc(Br)o1 (configuration not stated) | ? | ? | 16µM* | ?
COc1cccc(N2CCN(C(=O)c3cn(Cc4ccccc4)nc3-c3cccnc3)CC2)c1 | 1.8µM* | ? | 3.3µM* | 5.8µM*
Nc1ccn([C@@H]2O[C@H](CNCc3ccc(N4CCNCC4)cc3)[C@@H](O)[C@H]2O)c(=O)n1 | i | i | -13% | 16%
Cc1ccc(Cl)cc1NC(=O)CC(O)(C(F)(F)F)C(F)(F)F | ? | 21µM* | ? | 20µM*
Cc1ccc(SCC(=O)Nc2cccc(NC(=O)c3ccco3)c2)cc1 | i | 16µM* | -3% | 5%
CC(=O)Nc1cc(-c2ccc(F)cc2)cn2c(-c3ccc(F)c(Cl)c3)cnc12 | i | i | ? | ?
COc1cc(/C=C/c2ccc3cccc([N+](=O)[O-])c3n2)ccc1OCC#N | i | i | -28% | -20%
O=C(CCc1ccccc1)NNC(=S)NC(=O)c1ccccc1 | i | ? | 11µM* | ?
Oc1cccc(Nc2ncnc3sc4c(c23)CCCC4)c1 | i | i | . | .
CC(=O)C1=C(O)C(CSCc2ccccc2)N(C)C1=O (configuration not stated) | i | 21µM* | -1% | 2%
COc1cccc(C(=O)Nc2cccc(C(=O)NCC(C)C)c2)c1 | i | 18µM* | 0% | -4%
CN(C)c1ccc(CC(=O)N2CCCCC2c2cc(C(=O)Nc3ccccc3Cl)no2)cc1 (configuration not stated) | i | i | ? | 33µM*
CC1CC(C)CN(c2cc3c(cc2[N+](=O)[O-])C(=O)N(c2ccccc2)C3=O)C1 (configuration not stated) | i | i | 19% | 21%
CCOc1ccc(NS(=O)(=O)c2ccc(NC(=S)NC(=O)CC(C)C)cc2)cc1 | i | ? | -5%[9.24 µM] | ?
O=C(N/N=C/c1ccc(F)cc1)c1cc(-c2ccc3c(c2)OCO3)n[nH]1 | i | i | ? | ?
CC1=C(c2ccccc2)C(=S)NC(C)(C)C1 | i | i | 33µM* | -10%
CC(C)CC(N)c1csc(Nc2ccc(C(=O)N(C)Cc3ccccc3)cn2)n1 (configuration not stated) | ? | i | 5.8µM* | 4.6µM*
COc1ccc(CNC(=O)Cc2ccc(NC(=O)C3=C(C)OCCS3)cc2)cc1 | 1µM* | 15µM* | 5.8µM* | ?
COc1ccc(C(=O)N2CCC(C(=O)c3ccc(F)cc3)CC2)cc1 | i | ? | -1% | 5%
CCCCn1c(CCl)nc2cc(S(=O)(=O)N3CCOCC3)ccc21 | ? | ? | ? | -10%
Cc1cccn2c(=O)c3cc(S(=O)(=O)c4ccc(F)cc4)c(=N)n(Cc4ccco4)c3nc12 | i | i | 23µM* | ?
SMILES | KB-3-1 cytotox | KB-V1 cytotox | HT1080 IDH1KD tx | HT1080NT lethal
COc1cccc(NC(=O)COC(=O)c2ccccc2C(=O)N(C)c2ccccc2)c1 | i | 23µM* | -12% | 0%
COc1ccccc1N1CCN(C(=O)c2cn(Cc3ccccc3)nc2-c2cccnc2)CC1 | i | ? | 8% | 6%
CC(C)OCCCNC(=O)c1cc2c(=O)n(C)c3ccccc3c2n1C | i | ? | 3% | 0%
CN(C)S(=O)(=O)c1ccc(-c2cn3ccccc3n2)cc1 | i | 16µM* | ? | ?
COc1ccc(NC(=O)Cn2c(=O)n(-c3ccc(C)cc3)c(=O)c3c2c2cc(C)ccc2n3C)cc1 | i | i | . | .
O=C(CSc1ccc2c(c1)OCCO2)Nc1ccccc1 | i | ? | -2% | -2%
CCOC(=O)c1ccc(NC(=O)CN2C(=O)NC3(CCCCCCC3)C2=O)cc1 | 7.3µM* | i | ? | ?
Cn1c(=O)n(C)c2cc(NS(=O)(=O)c3ccc(C(C)(C)C)cc3)c(NCc3ccccc3)cc21 | ? | i | . | .
CCN1/C(=C\C(=S)Nc2ccccc2)Sc2ccccc21 | ? | i | 9.2µM* | 15µM*
O=C(OCC1OC(n2ncc(=O)[nH]c2=O)C(OC(=O)c2ccccc2)C1OC(=O)c1ccccc1)c1ccccc1 (configuration not stated) | i | i | -1% | -5%
Clc1ccc(CSc2nnc(-c3ccncc3)s2)cc1 | i | i | 16% | 0%
Cc1c(Cc2ccccc2)c(=O)oc2c(CN(C)C)c(O)c(Cl)cc12 | ? | 9.2µM* | -26% | -2%
O=C1C=C(N2CCOCC2)c2cccc3cccc1c23 | i | ? | -11% | -15%
CCCCN(C)CCNC(=O)c1cc2c(-c3cccc(OC)c3)nn(C)c2s1 | i | ? | 23µM* | 18µM*
Clc1ccccc1-c1nnc(-c2ccccc2CNc2ccc(Br)cc2)o1 | i | i | . | .
CCC(Oc1ccccc1)C(=O)Nc1ccc(OCc2cc(=O)n3ccc(C)cc3n2)cc1 (configuration not stated) | i | ? | . | .
CCc1cc(C(=O)N(CC)CC(=O)Nc2ccc(OC)cc2)sc1C | i | 18µM* | 2% | -1%
O=[N+]([O-])c1cc(Cl)ccc1Nc1nc(Nc2ccc(Cl)cc2[N+](=O)[O-])nc(N2CCOCC2)n1 | i | i | . | .
Clc1ccccc1Cn1nnc2c(NCCN3CCOCC3)ncnc21 | i | 21µM* | 7% | 3%
CC(Sc1nnnn1-c1ccc(Cl)cc1)C(=O)NCC(=O)Nc1ccc(F)c(F)c1F (configuration not stated) | i | 16µM* | -12% | 3%
Cc1ccc(C(=O)N(CC(=O)NC2CCCC2)Cc2cccs2)s1 | i | 5.8µM* | 11% | 9%
CC1=CC(C)(C)N(C(=O)CSc2nnc(N)s2)c2cc(C)c(C)cc21 | i | 12µM* | -3% | -4%
O=CNc1cc(-c2ccc(C(=O)NC3CC3)cc2)cn2c(-c3ccc(F)cc3)cnc12 | i | ? | 8.2µM* | ?
CCOC(=O)N1CCN(S(=O)(=O)c2ccc(F)c(C(=O)Nc3ccc(C(C)C)cc3)c2)CC1 | i | 6.5µM* | -11% | -11%
CC1CC2=C(NC(=S)NC2c2ccc(F)cc2)/C(=C/c2ccc(F)cc2)C1 (configuration not stated) | i | i | ? | 10µM*
COC(=O)c1c(NC(=O)c2ccccc2)sc(Cc2ccccc2)c1C | i | 13µM* | 10% | 11%
CCOc1ccc2[nH]c(=O)c(CN(Cc3ccco3)Cc3nnnn3Cc3ccccc3)cc2c1 | i | ? | -30% | 4%
